# From PubChem BioAssay (Tox21)
# Records with an inconclusive call do not appear. Where a call stands in place of a potency, no number is given. Active and inactive are the calls of the source. Calls follow the shape of the dose curve; as a rule, active = well fitted cell-killing curve with a large enough effect in the repeat runs; inconclusive = weak or mixed curves, or effect the other way; inactive = no such curve, though single readings can be large or run the other way.
# Experiment: qHTS assay to identify small molecule agonists of the estrogen receptor alpha (ER-alpha) signaling pathway in the presence of an antagonist - cell viability counter screen (AID 1259386);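 also: cells exposed to compounds for 22 h at 37 °C before the viability read; nearly all actives have a fitted effect of over 30% in size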
# Details: VM7Luc4E2 viability, CellTiter-Fluor fluorescence, 22 h; series mostly up to 92.4 µM
# Excerpt: National Center for Advancing Translational Sciences [NCATS]
# NIH Chemical Genomics Center [NCGC]
# U.S. Environmental Protection Agency [EPA]
# National Institutes of Environmental Health Sciences [NIEHS]
# National Toxicology Program [NTP]
# U.S. Food and Drug Administration [FDA]
# Estrogen receptor (ER), a member of nuclear hormone receptor plays an important role in development, metabolic homeostasis and reproduction. Two subtypes of ER, ER-alpha and ER-beta, have similar expression patterns with some uniqueness in both types. Endocrine disrupting chemicals (EDCs) and their interactions with steroid hormone receptors like ER causes disruption of normal endocrine function. Therefore, it is important to understand the effect of environmental chemicals in ER signaling pathway. For identifying ER agonists, VM7Luc4E2 cell line has been used in the current assay.
# VM7Luc4E2 cell line (provided by Denison MS, University of California) endogenously expresses full-length ER-alpha and is stably transfected with a plasmid containing four estrogen responsive elements (ERE) upstream of a luciferase reporter gene. This current screening for measuring luciferase reporter gene activity using VM7Luc4E2 cells against Tox21 10K library collection is a confirmation study on agonist mode screening in presence of ER-antagonist (ICI-182,780) at 10.0nM final concentration. The cytotoxicity of the compounds was tested in parallel by measuring the cell viability using CellTiter-Fluor assay system (Promega, Madison, WI) in the same wells.
# Tox21 Assay Protocol Summary:
# VM7Luc4E2 cells were cultured in phenol red free assay medium containing 10% charcoal stripped FBS for 5 days prior to the assay. The cells were dispensed at 4,000 cells in 4uL of assay medium per well into white wall/solid-bottom 1536-well plates (Corning Life Sciences, Corning, NY) using a Multidrop Combi (Thermo Fisher Scientific Inc., Waltham, MA) dispenser. After the assay plates were incubated at 37C and 5% CO2 for 24hr, 1uL of 10.0nM (final concentration) ICI-182,780 or assay buffer was added using two separate tips of Flying Reagent Dispenser (FRD, Aurora Discovery, San Diego, CA). Then 23nL of compounds dissolved in DMSO at 15 concentrations and positive controls or DMSO only was transferred to the assay plates by a Pintool station (Wako, San Diego, CA). The assay plates were incubated at 37C and 5% CO2 for 22hr. After 21hr incubation at 37C, 1uL/well CellTiter-Fluor reagent (Promega Corporation, Madison, WI) was added to each well using FRD and after 1hr incubation at 37C and 5% CO2, the fluorescence signal was measured on ViewLux plate reader (PerkinElmer, Shelton, CT).
# Potency is read from the fitted curve at half-maximal effect.
row,SMILES,Potency
1,O=C(OC(=O)c1ccccc1)c1ccccc1,inactive
2,CCC(=O)C1CC(C(C)C)CC=C1C (stereo not given),inactive
3,O=C(O)CCCCCCCCCCCBr,inactive
4,CC1(C)S[C@@H]2[C@H](NC(=O)C(c3ccccc3)S(=O)(=O)O)C(=O)N2[C@H]1C(=O)O (stereo not given in full),inactive
5,CCOC(=O)c1ccc(O)c(O)c1,inactive
6,c1ccc2sc(SN(C3CCCCC3)C3CCCCC3)nc2c1,inactive
7,CC1CC(C)C(=O)C1=O (stereo not given),inactive
8,CC[N+](CC)(CCNC(=O)C(=O)NCC[N+](CC)(CC)Cc1ccccc1Cl)Cc1ccccc1Cl,inactive
9,CN1C(=O)c2ccccc2C1=O,inactive
10,Oc1cccc(Nc2ccccc2)c1,inactive
11,CC=C(Cl)Cl,inactive
12,CC(C)Nc1cccnc1N1CCN(C(=O)c2cc3cc(NS(C)(=O)=O)ccc3[nH]2)CC1,inactive
13,Cc1cc2c(OCC(CNC(C)(C)C)OC(=O)c3ccccc3)cccc2[nH]1 (stereo not given),inactive
14,OCCN1CCN(CCCN2c3ccccc3Sc3ccc(Cl)cc32)CC1,inactive
15,CC1=C(CC=O)C(C)(C)CCC1,inactive
16,Brc1cc2ccccc2c2ccccc12,inactive
17,CN(C)CCC=C1c2ccccc2C=Cc2ccccc21,inactive
18,CC(=O)OCC[N+](C)(C)C,inactive
19,CC(C)COCC(CN(Cc1ccccc1)c1ccccc1)N1CCCC1 (stereo not given),inactive
20,Oc1cc2c(cc1O)[C@H]1c3ccc(O)c(O)c3OC[C@@]1(O)C2,27.6 µM (active)

row,SMILES,Potency
1,O=C1c2ccccc2C(=O)C1c1ccc(Br)cc1,inactive
2,O=c1cc(-c2ccccc2)oc2ccc3ccccc3c12,inactive
3,Cc1[nH]cnc1CN1CCc2c(c3ccccc3n2C)C1=O,inactive
4,CCOC(=O)c1ccc(I)cc1,inactive
5,CC(C)(C)CC(=O)OCC(=O)[C@@]1(O)CC[C@H]2[C@@H]3CCC4=CC(=O)C=C[C@]4(C)[C@H]3[C@@H](O)C[C@@]21C,inactive
6,COC(=O)CCS,inactive
7,COc1ccccc1Oc1c(NS(=O)(=O)c2ccc(C(C)(C)C)cc2)nc(-c2ncccn2)nc1OCCO,inactive
8,N#CCCN(CCO)CCO,inactive
9,CCC(=O)OC,inactive
10,Oc1cccc(O)c1O,68 µM (active)
11,O=[N+]([O-])c1ccc(Nc2ccc(Nc3ccccc3)c(S(=O)(=O)O)c2)c([N+](=O)[O-])c1,54.5 µM (active)
12,C[C@@]12CCC[C@H]1[C@@H]1CC[C@H]3C[C@@H](O)CC[C@]3(C)[C@H]1CC2,inactive
13,CS(=O)(=O)c1ccc(-c2cn3ccccc3n2)cc1,inactive
14,C/C=C\C/C=C/CCCCCCCCOC(C)=O,inactive
15,O[C@@H]1CO[C@H]2[C@@H]1OC[C@@H]2O,inactive
16,O=C1NC(=O)c2cc([N+](=O)[O-])ccc21,inactive
17,CCCCN(CCN(CCCC)C(=O)N1CCOCC1)C(=O)N1CCOCC1,inactive
18,O=C1Cc2cc(Cl)ccc2N1,inactive
19,O=C(O)c1cccc(-c2noc(-c3ccccc3F)n2)c1,inactive
20,COc1ccc(OC(=O)N(CC(=O)O)Cc2ccc(OCCc3nc(-c4ccccc4)oc3C)cc2)cc1,inactive
